Sampled rows, rich in hits. Any-hit rate of the full collection: about 3.1%.
TR SRC2 fluor cs: Total Fluorescence Counterscreen for Inhibitors of the Interaction of Thyroid Hormone Receptor and Steroid Receptor Coregulator 2; TRb/SRC2 Texas Red total fluorescence interference; Potency, µM (titrated, usually from 106 µM), inactives show top-dose fluorescence change, negative = quenching; 280,000 tested, 0.29% active; active = well fitted curve in either direction with a large enough effect; inconclusive = small, poorly fitted or top-dose-only effect
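Flags fluorescent or light-absorbing compounds by total fluorescence, S + 2P, at 555 nm excitation and 632 nm emission. Mixture: 20 nM Texas Red SRC2 peptide, 0.6 uM human TRb LBD, 1 uM T3, 5% DMSO; compound exposure 5 h at ambient temperature.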
TRb SRC2 PPI: qHTS for Inhibitors of the Interaction of Thyroid Hormone Receptor and Steroid Receptor Coregulator 2 | Potency, µM (doses to about 106 µM), for the others: top-dose activity change, negative = inhibition, hits mostly inhibitors | TRbeta-SRC2 peptide binding, fluorescence polarization; receptor liganded with 1 µM T3 | 280,000 tested, 0.065% active | Thyroid hormone receptor beta (Homo sapiens), P10828;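 note: plate controls were bound peptide for no effect and peptide without receptor for full effect; nearly all actives have a fitted effect of over 50% in size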
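Assay buffer: 20 mM Tris-HCl, 100 mM NaCl, 10% glycerol, 1 mM EDTA, 0.01% NP-40, 1 mM DTT, 1 uM T3, 5% DMSO; TRb LBD 0.6 uM, Texas Red SRC2 20 nM; FP after 5 hr.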
Tau fibril ThT: qHTS for Inhibitors of Tau Fibril Formation, Thioflavin T Binding; Microtubule-associated protein tau (Homo sapiens), P10636; recombinant tau K18 P301L, heparin-induced fibrillization, ThT fluorescence; Potency, µM (top dose mostly 57.4 µM), for the others: at the top dose activity, negative = inhibition, most hits filed as inhibitors; 270,000 tested, 2.1% active; AID 1460, 2008; note: nearly all actives have a fitted effect of over 55% in size
Target sequence (P10636 561-689 P618L limits assumed): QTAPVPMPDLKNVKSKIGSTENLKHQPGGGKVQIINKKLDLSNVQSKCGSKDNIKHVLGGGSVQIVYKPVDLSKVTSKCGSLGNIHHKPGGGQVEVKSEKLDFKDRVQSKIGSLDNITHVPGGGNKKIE
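Fibril formation assay: tau K18 P301L at 15 uM with trace Alexa 594 label, heparin inducer 20 uM, pH 7 sodium acetate buffer, 37 C for 6 hr; endpoint ThT signal.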
Tau fluor cs: Counterscreen qHTS for Inhibitors of Tau Fibril Formation, Fluorescence Polarization; AID 1463, 2008; 280,000 tested, 0.93% active; tau K18 P301L (four-repeat tau fragment) Alexa594 fluorescence, heparin fibrillization; Potency, µM (highest dose often 57.7 µM), for the others: at the highest dose activity change, negative = decrease; note: nearly all actives have a fitted effect of over 55% in size
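Human K18 P301L tau (15 uM unlabeled plus 0.24 uM Alexa 594-labeled, final) in 100 mM sodium acetate pH 7 was mixed with compound and 20 uM heparin and incubated 6 hr at 37 C.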
Tau FP inhib: qHTS for Inhibitors of Tau Fibril Formation, Fluorescence Polarization. Microtubule-associated protein tau (Homo sapiens), P10636. K18 P301L tau heparin fibrillization, Alexa594 FP, 6 h. Potency, µM (titrated, usually from 57.7 µM), for the others: top-dose activity, negative = inhibition, hits mostly inhibitors. 280,000 tested, 0.39% active. AID 1468, 2008; note: nearly all actives have a fitted effect of over 55% in size
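Quantitative HTS format: compounds meet 15 uM recombinant K18 P301L tau and Alexa 594-tau tracer in 100 mM sodium acetate pH 7; 20 uM heparin triggers fibrillization at 37 C over 6 hr; FP gives the signal.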
Starred values were filed as active, the others as inactive; ? = inconclusive; . = not tested or not shown; [ ] = dose if it differs, or a comment. Unless noted, calls come from the whole dose curve; as a rule, active = well fitted curve in the direction sought with a large enough effect; inconclusive = small, poorly fitted or top-dose-only effect, or another doubt; inactive = no such curve, though single readings can be large; an effect the other way counts as inactive or inconclusive. Unless noted, % is set by controls: 0 for no effect and ±100 for the full control effect; potency is the fitted concentration of half-maximal effect.

SMILES | TR SRC2 fluor cs | TRb SRC2 PPI | Tau fibril ThT | Tau fluor cs | Tau FP inhib
CCC(=O)Nc1ccc(Nc2nc(C)c([N+](=O)[O-])c(Nc3ccc(NC(=O)CC)cc3)n2)cc1 | -3% | 8% | 28µM* | -28% | ?
CC[C@@H](C)[C@H](NS(=O)(=O)c1cccc2ccccc12)C(=O)N[C@H](C=O)Cc1c[nH]c2ccccc12 | 1% | -3% | ? | ? | 3%
Cc1csc(NC(=O)c2sc3nc(-c4cccs4)ccc3c2N)n1 | -5% | -19% | 7.9µM* | ? | 13%
O=C1C(Cl)=C(N2CCCCC2)C(=O)N1c1ccccc1Cl | -2% | -7% | 14µM* | ? | 20µM*
O=C(NNc1ccccc1[N+](=O)[O-])Nc1ccccc1 | -2% | -14% | ? | -22% | -4%
OC1(c2ccc(Cl)c(C(F)(F)F)c2)CCN(CCCC(c2ccc(F)cc2)c2ccc(F)cc2)CC1 | -4% | -2% | . | . | .
COc1ccc(C(=O)C2CCCN(C(=O)CCc3scnc3C)C2)c(C)c1 (configuration not stated) | -5% | ? | 28µM* | -30% | -49%
COc1cc2[nH]c(=O)n(Cc3ccc(C(=O)N4CCN(c5cccc(C)c5C)CC4)cc3)c(=O)c2cc1OC | -3% | 1% | ? | ? | ?
COc1ccc(/C=N/Nc2nnc(-c3ncc[nH]3)c3ccccc23)cc1 | -5% | 10% | ? | -21% | 6%
CCOC(=O)c1sc(Nc2ccc(F)cc2)nc1C | -3% | -1% | -12% | -25% | 13%
COC(=O)c1c(-c2cccs2)csc1NC(=O)COc1ccc(C)cc1 | ? | -26% | ? | -27% | -4%
Cc1ccc(C(=O)c2coc3cc([N+](=O)[O-])c(O)c([N+](=O)[O-])c23)cc1 | ? | -11% | 3.5µM* | -28% | -1%
O=[N+]([O-])c1cc(Cl)ccc1NCCNS(=O)(=O)c1ccccc1 | -4% | -2% | 13µM* | ? | 4%
COC(=O)c1ccc(NS(=O)(=O)c2ccc3[nH]c4c(c3c2)CCCCC4)cc1 | ? | -7% | -1% | 4µM*[quencher] | ?
O=C1C=CC(=O)N1CCCCCCN1C(=O)C=CC1=O | -1% | -3% | ? | -21% | 25µM*
C/C(=N\Nc1nc2ccccc2s1)c1ccc(Br)s1 | -4% | -3% | ? | 11µM*[quencher] | ?
O=c1cc(-c2ccc(O)c(-c3c(O)cc(O)c4c(=O)cc(-c5ccc(O)cc5)oc34)c2)oc2cc(O)cc(O)c12 | -26% | ? | 14µM* | ? | ?
COc1ccc(OC)c(CNC(=O)NCc2noc3ccc(C)cc23)c1 | 0% | 2% | -9% | -19% | -2%
O=[N+]([O-])c1cc(Cl)ccc1N1CCN(c2ccccc2O)CC1 | -3% | -4% | 14µM* | 16µM*[quencher] | 15%
COc1cccc2c1C(=O)c1c(O)c3c(c(O)c1C2=O)C[C@](O)(C(C)=O)C[C@H]3O[C@@H]1C[C@H](N)[C@H](O)[C@H](C)O1 | 14µM*[fluorescent] | 13µM* | . | . | .
O=[N+]([O-])c1cc(Cl)ccc1Oc1ccc(-c2nnco2)cc1 | -1% | 1% | -16% | ? | -3%
O=C(Nc1ccc([N+](=O)[O-])cc1)Nc1ccc2c(c1)OCCO2 | -4% | 0% | ? | 8.9µM*[quencher] | ?
COc1cc(/C=C2\SC(c3ccc(C)cc3)=NC2=O)cc(OC)c1OC | 0% | -6% | 14µM* | -27% | ?
COc1ccccc1N1CCN(S(=O)(=O)c2ccc3nc(-c4ccccc4)[nH]c3c2)CC1 | 2% | -1% | 8% | ? | 22µM*
COC(=O)CCCC1=CC2=C(c3ccccc3)C(=O)C(C)(OC(=O)C3CCCC3)C(=O)C2=CN1CCCOC(C)C (configuration not stated) | -17%[11.2 µM] | 7%[11.2 µM] | ? | -16%[11.6 µM] | 11%[11.6 µM]
